In PubChem BioAssay (NCATS):
Several values for one entry are separate records, joined by “and”; a condition that tells them apart may be missing. Identical values can stand only once. Results filed as inconclusive are left out. For part of these data: Entries with a potency or affinity are not part of this list. Activity calls are given as the source filed them. Unless noted, how the calls were made is not given here.

What was measured:
[1] = Immunotoxin (HA22) sensitization/mitigation study. Vehicle arm (PBS) (AID 1159510); further: potency means the concentration at half of the fitted maximal effect
[2] = Immunotoxin (SS1P) sensitization/mitigation study. Vehicle arm (DMEM) (AID 1159513); further: potency means the concentration at half of the fitted maximal effect
[3] = High-throughput drug toxicity screening in the BPDCN cell line Gen2.2 (AID 1224824); conditions: Gen2.2 BPDCN cells; at 45.8 µM (top of the series);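 further: cells exposed to compounds for 48 h before reading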
In short: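 Readout is ATP luminescence from Gen2.2 cells after two days of drug exposure in serum-containing medium at 37 °C. Values express percent activity, with vehicle defining full signal and 9.2 uM bortezomib defining zero.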

[4] = High-throughput drug toxicity screening in the BPDCN cell line Cal-1 (AID 1224825); conditions: Cal-1 BPDCN cell viability, qHTS; at 45.8 µM (top of the series)
In short: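 Exponentially growing Cal-1 cells, 500 per well in phenol red-free RPMI with 10% FBS, were exposed to compounds for 48 h at 37 °C, 5% CO2. Viability was read by CellTiter-Glo luminescence and normalised to DMSO (100%) and 9.2 uM bortezomib (0%).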

[5] = qHTS assay for measurement of the activity of small molecule inhibitors on Zika virus induced Caspase-3 activity in human iPSC derived neural progenitor cells (hNPCs) (AID 1224857; active means well fitted inhibition curve with a large enough effect; further: % of control where 0% means no effect; nearly all actives have a fitted effect of over 65% in size)
In short: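 Zika virus (2 FFU/cell) infection of human iPSC-derived NPCs, 6 h, following 1 h compound preincubation. Read-out: Caspase-Glo 3/7 luminescence.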

[6] = qHTS assay for measurement of the activity of small molecule inhibitors on Zika virus induced Caspase-3 activity in human astrocytoma cells (AID 1224859; active means well fitted inhibition curve with a large enough effect;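 further: plate controls were ZIKV-infected untreated cells for no effect and uninfected cells for full effect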)
In short: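 Caspase activation in ZIKV-infected SNB-19 cells (2 FFU/cell, 6 h) measured by Caspase-Glo 3/7 luminescence after 30 min RT; compound pre-incubated 1 h; normalised to uninfected and infected controls.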

[7] = qHTS Screen of the MIPE 4.0 Collection Against Ewings Sarcoma (RDES) (AID 1259252; active means well fitted inhibition curve with a large enough effect; further: nearly all actives have a fitted effect of over 35% in size; further: potency means the concentration at half of the fitted maximal effect)
In short: (§1)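 Measured: ATP luminescence (CellTiter-Glo) 10 min after reagent addition, following 48 h drug treatment. Relative luciferase units converted to percent activity, with no-cell wells as full and DMSO wells as zero inhibition.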

[8] = qHTS Screen of the MIPE 4.0 Collection Against Ewings Sarcoma (TC32) (AID 1259256; active means well fitted inhibition curve with a large enough effect; further: nearly all actives have a fitted effect of over 45% in size; further: potency means the concentration at half of the fitted maximal effect)
In short: as §1

[9] = Ebola virus entry assay, green fluorescence channel
[10] = Ebola virus entry assay, blue channel fluorescence
[11] = Ebola virus entry assay, ratio channel
[12] = Ebola virus entry assay, reporter ratio channel; AC50: Channel type: primary unless noted; outcome: Channel type: primary unless noted
Wherever efficacy is given: 0% is about no effect.

Compound: CCCCC/C=C\C/C=C\C/C=C\C/C=C\CCCC(=O)NC1CC1
- Potency [1]: inactive
- Potency [2]: inactive

Compound: O=C(O)C(=O)c1cn(Cc2ccccc2)c2ccc(-c3ccc(OC(F)(F)F)cc3)cc12
- Potency [1]: 23.5 µM (active)
- cell viability, % of control (lower = more cytotoxic) [3]: 171%
- viability (% of control) [4]: 118%
- Potency [5]: inactive
- outcome [6]: inactive
- Potency [7]: inactive
- Potency [8]: inactive

Compound: CCCN1CCC[C@@H]2Cc3nc(N)ncc3C[C@H]21
- efficacy [9]: 40.4% (inactive)
- AC50 [10]: 39.8 µM (active)
- outcome [11]: inactive
- AC50 [12]: 39.8 µM (active)
- Potency [5]: inactive
- outcome [6]: inactive

Compound: c1ccc2c(c1)Nc1ccccc1S2
- efficacy [9]: 4% (inactive)
- outcome [10]: inactive
- outcome [11]: inactive
- outcome [12]: inactive
- Potency [5]: inactive
- outcome [6]: inactive

Compound: CC(C)(C)CC(C)(C)c1ccc(O)cc1
- efficacy [9]: -38.7% (inactive)
- AC50 [10]: 20 µM (active)
- AC50 [11]: 17.8 µM (active) and 15.8 µM (active)
- AC50 [12]: 17.8 µM (active) and 15.8 µM (active)
- Potency [5]: inactive
- outcome [6]: inactive

Compound: CC(C)n1c(C=C[C@H](O)C[C@H](O)CC(=O)O)c(-c2ccc(F)cc2)c2ccccc21
- Potency [1]: 8.33 µM (active)
- Potency [2]: 9.35 µM (active)

Compound: COc1cc(Nc2c(C#N)cnc3cc(OCCCN4CCN(C)CC4)c(OC)cc23)c(Cl)cc1Cl
- efficacy [9]: 56% (inactive)
- AC50 [10]: 2.82 µM (active)
- AC50 [11]: 1.41 µM (active)
- AC50 [12]: 1.41 µM (active)
- Potency [1]: 13.2 µM (active)
- Potency [2]: 23.5 µM (active)

Compound: C[C@@H]1[C@@H](CC(C[C@H]2O[C@@H]3O[C@]4(C)CC[C@@H]5[C@H](C)CC[C@@H]([C@H]2C)[C@@]35OO4)C[S+](=O)([O-])c2ccc(COC(=O)N(C)C)cc2)O[C@@H]2O[C@]3(C)CC[C@H]4[C@H](C)CC[C@@H]1[C@@]24OO3 (some centres not stated)
- Potency [1]: 0.0332 µM (active)
- Potency [2]: 0.418 µM (active)
- cell viability, % of control (lower = more cytotoxic) [3]: 15.5%
- viability (% of control) [4]: 13.4%
- outcome [6]: inactive
- Potency [7]: 0.418 µM (active)
- Potency [8]: 0.469 µM (active)
